# For some of these results: Entries with a potency or affinity are not part of this list.
# What was measured:
# [1] = biological target: T1, Methionyl-tRNA synthetase, putative (Leishmania donovani (strain BPK282A1)) (UniProt E9BF75); assay: Leishmania donovani Methionine tRNA synthetase (LdMetRS):v7. Dose response assay; type: functional; design: conc 80 nM, time 150 minutes
# T1 sequence (whole entry): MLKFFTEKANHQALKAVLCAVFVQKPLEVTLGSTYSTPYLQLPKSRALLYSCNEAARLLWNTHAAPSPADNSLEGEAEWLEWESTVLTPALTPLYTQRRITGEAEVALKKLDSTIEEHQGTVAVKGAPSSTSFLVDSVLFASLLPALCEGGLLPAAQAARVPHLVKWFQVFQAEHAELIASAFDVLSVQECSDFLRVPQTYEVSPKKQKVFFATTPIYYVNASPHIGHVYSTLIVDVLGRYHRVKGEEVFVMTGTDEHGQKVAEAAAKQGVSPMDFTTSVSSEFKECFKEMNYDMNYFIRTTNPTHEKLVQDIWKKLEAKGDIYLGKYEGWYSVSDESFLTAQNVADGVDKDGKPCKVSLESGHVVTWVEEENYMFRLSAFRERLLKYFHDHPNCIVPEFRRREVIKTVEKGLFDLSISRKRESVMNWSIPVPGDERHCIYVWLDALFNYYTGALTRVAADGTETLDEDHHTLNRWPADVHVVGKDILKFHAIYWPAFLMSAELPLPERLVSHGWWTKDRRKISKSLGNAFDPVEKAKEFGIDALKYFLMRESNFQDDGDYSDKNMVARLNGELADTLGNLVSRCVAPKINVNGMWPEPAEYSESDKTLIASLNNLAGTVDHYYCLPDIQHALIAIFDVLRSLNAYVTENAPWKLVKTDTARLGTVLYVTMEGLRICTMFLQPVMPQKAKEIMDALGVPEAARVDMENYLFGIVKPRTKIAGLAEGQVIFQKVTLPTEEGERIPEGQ
# [2] = biological target: Protein translocase subunit SecA (Escherichia coli (strain K12)) (UniProt P10408); assay: Assay to Identify E. coli SecA ATPase Inhibitors; type: functional; design: scale not given: direction of the effect not stated beside the values; conditions: 30 µM
# Sequence of Protein translocase subunit SecA (Escherichia coli (strain K12)) (P10408 whole entry): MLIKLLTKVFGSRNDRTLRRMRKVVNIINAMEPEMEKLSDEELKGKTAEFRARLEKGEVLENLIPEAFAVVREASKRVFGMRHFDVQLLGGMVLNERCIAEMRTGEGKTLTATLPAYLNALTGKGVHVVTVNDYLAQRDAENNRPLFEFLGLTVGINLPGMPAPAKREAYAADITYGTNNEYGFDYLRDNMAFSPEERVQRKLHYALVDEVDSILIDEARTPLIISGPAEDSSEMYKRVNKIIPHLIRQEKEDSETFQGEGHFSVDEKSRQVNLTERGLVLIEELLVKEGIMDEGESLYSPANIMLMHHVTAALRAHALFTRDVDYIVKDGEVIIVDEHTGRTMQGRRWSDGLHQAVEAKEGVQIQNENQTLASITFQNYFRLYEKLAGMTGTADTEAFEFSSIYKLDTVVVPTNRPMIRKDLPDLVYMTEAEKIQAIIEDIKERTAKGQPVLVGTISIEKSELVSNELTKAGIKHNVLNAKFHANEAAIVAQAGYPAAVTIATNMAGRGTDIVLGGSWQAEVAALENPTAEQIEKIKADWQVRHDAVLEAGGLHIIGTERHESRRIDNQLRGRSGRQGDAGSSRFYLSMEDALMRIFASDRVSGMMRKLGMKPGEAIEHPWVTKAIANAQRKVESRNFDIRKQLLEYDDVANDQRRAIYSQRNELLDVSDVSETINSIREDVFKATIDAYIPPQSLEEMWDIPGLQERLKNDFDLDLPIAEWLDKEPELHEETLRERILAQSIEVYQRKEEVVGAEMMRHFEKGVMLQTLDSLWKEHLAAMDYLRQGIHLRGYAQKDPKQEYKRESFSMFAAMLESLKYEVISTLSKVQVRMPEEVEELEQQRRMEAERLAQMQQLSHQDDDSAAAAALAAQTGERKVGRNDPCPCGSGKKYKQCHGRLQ
# [3] = biological target: T2, Ubiquitin-activating enzyme e1, putative (Leishmania donovani (strain BPK282A1)) (UniProt E9BSI1); assay: Leishmania donovani Ubiquitin Activating Enzyme (LdE1); type: functional; design: scale not given: direction of the effect not stated beside the values; conditions: 30 µM
# T2 sequence (whole entry): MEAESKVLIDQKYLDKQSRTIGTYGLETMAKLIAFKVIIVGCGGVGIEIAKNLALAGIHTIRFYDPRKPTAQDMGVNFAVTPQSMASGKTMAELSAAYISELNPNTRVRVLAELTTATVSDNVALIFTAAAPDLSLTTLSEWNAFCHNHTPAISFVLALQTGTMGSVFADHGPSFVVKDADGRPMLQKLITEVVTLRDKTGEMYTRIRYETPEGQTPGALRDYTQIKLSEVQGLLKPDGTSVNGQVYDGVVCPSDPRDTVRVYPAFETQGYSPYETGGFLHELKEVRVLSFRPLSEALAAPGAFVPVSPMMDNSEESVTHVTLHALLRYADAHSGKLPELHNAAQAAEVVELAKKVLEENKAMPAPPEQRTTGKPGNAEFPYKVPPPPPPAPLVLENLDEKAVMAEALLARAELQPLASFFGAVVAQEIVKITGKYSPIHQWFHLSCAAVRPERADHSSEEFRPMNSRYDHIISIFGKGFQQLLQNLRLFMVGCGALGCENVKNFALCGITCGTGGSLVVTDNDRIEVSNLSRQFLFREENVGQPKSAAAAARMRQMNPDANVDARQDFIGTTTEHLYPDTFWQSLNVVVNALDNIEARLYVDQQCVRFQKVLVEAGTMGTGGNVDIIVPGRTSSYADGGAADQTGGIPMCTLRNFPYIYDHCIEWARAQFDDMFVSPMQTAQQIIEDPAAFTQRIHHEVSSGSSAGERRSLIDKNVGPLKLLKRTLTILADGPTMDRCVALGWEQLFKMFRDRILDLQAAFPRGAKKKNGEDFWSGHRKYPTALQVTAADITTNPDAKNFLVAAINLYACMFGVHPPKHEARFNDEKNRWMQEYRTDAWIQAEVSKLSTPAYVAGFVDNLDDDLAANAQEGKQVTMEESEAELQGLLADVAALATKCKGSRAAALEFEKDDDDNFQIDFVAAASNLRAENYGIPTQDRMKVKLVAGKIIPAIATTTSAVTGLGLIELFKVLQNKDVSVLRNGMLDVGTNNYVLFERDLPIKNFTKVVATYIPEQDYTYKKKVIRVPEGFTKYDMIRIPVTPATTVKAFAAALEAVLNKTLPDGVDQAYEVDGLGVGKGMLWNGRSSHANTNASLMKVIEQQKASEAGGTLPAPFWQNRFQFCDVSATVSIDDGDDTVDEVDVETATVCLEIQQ
# [4] = biological target: AMP-activated protein kinase, AMPK (Homo sapiens) (UniProt P54646+O43741+P54619+Q9UGJ0+Q9Y478+Q13131+Q9UGI9); assay: AMP-dependent Kinase enzyme assay. An in vitro enzyme assay that detects ADP turnover that is directly proportional to AMPK activity. This uses naive AMPK that is activated during the assay with MK-8722; type: functional; design: scale not given: direction of the effect not stated beside the values; conditions: 30 µM
# [5] = biological target: Sialic acid-binding Ig-like lectin 9 (Homo sapiens) (UniProt Q9Y336); assay: Hs-Siglec9 ALPHAscreen SOP 20170721; design: scale not given: direction of the effect not stated beside the values; conditions: 10 µM
# Sequence of Sialic acid-binding Ig-like lectin 9 (Homo sapiens) (Q9Y336 whole entry): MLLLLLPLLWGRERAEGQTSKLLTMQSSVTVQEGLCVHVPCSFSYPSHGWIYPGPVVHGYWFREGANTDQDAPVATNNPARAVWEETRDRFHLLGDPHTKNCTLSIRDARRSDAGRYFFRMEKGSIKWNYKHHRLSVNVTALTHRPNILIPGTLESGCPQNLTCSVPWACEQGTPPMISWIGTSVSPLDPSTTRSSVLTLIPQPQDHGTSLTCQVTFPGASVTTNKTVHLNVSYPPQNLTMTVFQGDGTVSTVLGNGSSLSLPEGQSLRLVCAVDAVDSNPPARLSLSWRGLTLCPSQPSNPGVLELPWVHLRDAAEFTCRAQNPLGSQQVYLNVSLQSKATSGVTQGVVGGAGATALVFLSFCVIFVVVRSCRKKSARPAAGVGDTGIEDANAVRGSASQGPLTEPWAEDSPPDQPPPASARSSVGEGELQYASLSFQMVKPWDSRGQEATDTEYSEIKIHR
# [6] = system: Trypanosoma cruzi; assay: Trypanosoma cruzi phosphomannomutase and mannose-1-phosphate guanylyltransferase assay; type: functional; design: scale not given: direction of the effect not stated beside the values; conditions: 10 µM
# [7] = biological target: T3, Arginase-2, mitochondrial (Homo sapiens) (UniProt P78540); assay: in vitro enzyme assay to detect the production of urea directly proportional to the activity of Arginase II; type: functional; design: scale not given: in the data most compounds retested in dose-response had high values; conditions: 33.3 µM
# T3 sequence (whole entry): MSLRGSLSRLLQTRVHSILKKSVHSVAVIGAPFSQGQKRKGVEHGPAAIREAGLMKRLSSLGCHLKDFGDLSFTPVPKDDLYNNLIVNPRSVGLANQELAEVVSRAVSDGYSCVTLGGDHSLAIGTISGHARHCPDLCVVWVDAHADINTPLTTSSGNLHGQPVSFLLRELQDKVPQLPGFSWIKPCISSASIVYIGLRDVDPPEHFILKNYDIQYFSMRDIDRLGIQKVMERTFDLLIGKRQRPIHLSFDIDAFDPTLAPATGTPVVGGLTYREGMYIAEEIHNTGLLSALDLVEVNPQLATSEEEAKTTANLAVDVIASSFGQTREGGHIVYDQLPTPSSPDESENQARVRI
# [8] = biological target: T4, Proteasome subunit beta (Trypanosoma cruzi) (UniProt O96673); assay: Trypanosoma cruzi proteasome chymotrypsin-like activity (TcProtChymo) assay.; type: functional; design: scale not given: in the data most compounds retested in dose-response had high values; conditions: 9.37 µM
# T4 sequence (whole entry): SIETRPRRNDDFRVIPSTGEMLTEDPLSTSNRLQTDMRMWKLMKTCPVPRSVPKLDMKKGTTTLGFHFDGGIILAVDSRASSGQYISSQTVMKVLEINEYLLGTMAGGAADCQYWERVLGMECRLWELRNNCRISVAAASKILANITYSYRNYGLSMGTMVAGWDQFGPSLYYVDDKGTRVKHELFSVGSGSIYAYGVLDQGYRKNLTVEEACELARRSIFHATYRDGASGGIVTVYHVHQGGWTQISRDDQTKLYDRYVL
# [9] = species: Homo sapiens; assay: To identify inhibition of the IFN signalling (Jak-Stat) pathway via expression of an eGFP reporter gene under the control of an IFN-stimulated response element (ISRE) containing MxA promoter.; type: functional; design: scale not given: direction of the effect not stated beside the values; conditions: 30 µM
# [10] = biological target: T5, Tyrosyl-tRNA synthetase, putative (Trypanosoma cruzi (strain CL Brener)) (UniProt Q4DSP6); assay: Trypanosoma cruzi tyrosyl tRNA synthetase (TcYRS) _High Tyrosine SOP; type: functional; design: scale not given: in the data most compounds retested in dose-response had high values; conditions: 30 µM
# T5 sequence (whole entry): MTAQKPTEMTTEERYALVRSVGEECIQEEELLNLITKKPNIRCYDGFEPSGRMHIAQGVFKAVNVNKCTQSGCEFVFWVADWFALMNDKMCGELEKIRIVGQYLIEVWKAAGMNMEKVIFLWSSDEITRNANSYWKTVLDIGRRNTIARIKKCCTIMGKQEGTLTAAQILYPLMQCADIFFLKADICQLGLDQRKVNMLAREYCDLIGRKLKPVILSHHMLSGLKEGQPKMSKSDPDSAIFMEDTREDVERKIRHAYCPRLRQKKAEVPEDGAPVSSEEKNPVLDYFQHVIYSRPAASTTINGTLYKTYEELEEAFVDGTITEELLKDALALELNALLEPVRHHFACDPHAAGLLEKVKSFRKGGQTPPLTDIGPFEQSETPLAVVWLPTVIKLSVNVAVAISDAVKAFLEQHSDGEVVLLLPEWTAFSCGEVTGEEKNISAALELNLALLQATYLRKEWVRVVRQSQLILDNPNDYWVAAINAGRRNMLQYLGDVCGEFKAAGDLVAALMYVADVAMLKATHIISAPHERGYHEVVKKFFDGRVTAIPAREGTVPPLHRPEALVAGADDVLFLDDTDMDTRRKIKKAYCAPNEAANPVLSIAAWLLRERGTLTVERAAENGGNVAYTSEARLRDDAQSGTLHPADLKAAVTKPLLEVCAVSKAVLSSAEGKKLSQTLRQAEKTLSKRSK
# [11] = biological target: T5, Tyrosyl-tRNA synthetase, putative (Trypanosoma cruzi (strain CL Brener)); assay: Trypanosoma cruzi tyrosyl tRNA synthetase (TcYRS) SOP; type: functional; design: scale not given: direction of the effect not stated beside the values; conditions: 30 µM
# [12] = biological target: Chromo domain-containing protein 1 (Saccharomyces cerevisiae (strain ATCC 204508 / S288c) (Baker's yeast)) (UniProt P32657); assay: ScCHD-1 Enzyme Inhibition Assay; type: functional; design: scale not given: in the data most compounds retested in dose-response had high values; conditions: 30 µM
# Sequence of Chromo domain-containing protein 1 (Saccharomyces cerevisiae (strain ATCC 204508 / S288c) (Baker's yeast)) (P32657 whole entry, the tested form may be a part): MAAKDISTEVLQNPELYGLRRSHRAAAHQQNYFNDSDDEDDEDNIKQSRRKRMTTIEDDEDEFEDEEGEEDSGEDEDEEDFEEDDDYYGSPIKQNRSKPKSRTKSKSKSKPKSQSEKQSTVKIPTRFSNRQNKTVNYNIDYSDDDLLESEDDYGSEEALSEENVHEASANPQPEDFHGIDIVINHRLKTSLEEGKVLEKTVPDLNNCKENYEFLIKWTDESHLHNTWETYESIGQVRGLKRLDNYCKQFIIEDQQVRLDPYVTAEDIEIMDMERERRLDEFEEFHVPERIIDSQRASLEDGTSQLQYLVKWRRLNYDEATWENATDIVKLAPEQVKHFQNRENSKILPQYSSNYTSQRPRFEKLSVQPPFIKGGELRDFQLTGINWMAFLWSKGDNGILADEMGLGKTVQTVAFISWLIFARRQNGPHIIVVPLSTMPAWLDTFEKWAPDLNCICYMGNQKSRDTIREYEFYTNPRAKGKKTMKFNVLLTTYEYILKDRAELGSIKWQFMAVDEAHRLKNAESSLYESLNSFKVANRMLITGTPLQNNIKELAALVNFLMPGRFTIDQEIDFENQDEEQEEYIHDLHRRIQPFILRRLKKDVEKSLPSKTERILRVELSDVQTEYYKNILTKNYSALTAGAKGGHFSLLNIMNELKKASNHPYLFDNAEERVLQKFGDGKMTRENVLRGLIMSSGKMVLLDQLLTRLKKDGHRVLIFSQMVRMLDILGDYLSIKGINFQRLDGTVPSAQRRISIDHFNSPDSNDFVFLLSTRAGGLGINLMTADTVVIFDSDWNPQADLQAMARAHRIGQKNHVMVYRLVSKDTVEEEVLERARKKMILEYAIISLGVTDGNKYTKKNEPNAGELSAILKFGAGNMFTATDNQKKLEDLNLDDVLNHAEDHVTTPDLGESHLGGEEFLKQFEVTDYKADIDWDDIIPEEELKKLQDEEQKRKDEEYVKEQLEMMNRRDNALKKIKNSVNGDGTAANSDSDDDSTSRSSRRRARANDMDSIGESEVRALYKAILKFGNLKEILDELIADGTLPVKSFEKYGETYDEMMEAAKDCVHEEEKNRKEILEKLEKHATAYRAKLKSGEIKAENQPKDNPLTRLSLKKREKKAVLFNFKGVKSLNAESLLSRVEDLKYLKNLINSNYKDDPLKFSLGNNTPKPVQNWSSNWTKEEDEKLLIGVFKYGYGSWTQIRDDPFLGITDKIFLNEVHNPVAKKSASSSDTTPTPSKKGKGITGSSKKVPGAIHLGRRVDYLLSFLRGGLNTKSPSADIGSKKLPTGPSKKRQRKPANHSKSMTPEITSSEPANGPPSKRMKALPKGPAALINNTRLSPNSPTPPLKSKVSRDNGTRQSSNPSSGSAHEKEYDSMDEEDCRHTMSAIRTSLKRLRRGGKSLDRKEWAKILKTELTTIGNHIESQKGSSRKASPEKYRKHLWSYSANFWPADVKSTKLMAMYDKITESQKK
SMILES,PXC50 ([1]; MAX_EFFECT 4.275534442),PXC50 ([1]; MAX_EFFECT 11.44366197),Percent Effect [2],Percent Effect [3],Percent Effect [4],Percent Effect [5],Percent Effect [6],Percent Effect [7],Percent Effect [8],Percent Effect [9],Percent Effect [10],Percent Effect [11],Percent Effect [12],"PXC50 ([1]; BOTTOM 1.480634741, HILLSLOPE 1.299916262, MAX_EFFECT 56.52173913, TOP 100.0)","PXC50 ([1]; BOTTOM -1.247583822, HILLSLOPE 1.089672094, MAX_EFFECT 58.06451613, TOP 100.0)","PXC50 ([1]; BOTTOM -8.715782986, HILLSLOPE 1.383269592, MAX_EFFECT 51.81518152, TOP 100.0)",PXC50 ([1]; MAX_EFFECT 37.4800638),PXC50 ([1]; MAX_EFFECT 42.80230326),PXC50 ([1]; MAX_EFFECT 8.551068884),PXC50 ([1]; MAX_EFFECT 14.26056338)
FC1(F)CCN(Cc2ccncc2)CC12CCN(Cc1ccccn1)C2 (stereo unspecified),< 4,< 4,-7.03%,0%,-0.894%,2.49%,-5.96%,0.319%,5.35%,17.3%,-3.24%,-5.13%,-2.99%,,,,,,,
COc1ccc(OC)c(C2CCN(c3ccc4cc[nH]c4n3)C2)c1 (stereo unspecified),,,,,,,,,,,,,,4.07,4.11,4.09,< 4,< 4,,
c1ccc(COC2CCN(c3cncc(-n4cccn4)n3)CC2)cc1,,,-2.59%,5.41%,-5.76%,-7.06%,4.3%,2.08%,19.2%,14.3%,8.91%,13.4%,-2.69%,,,,,,< 4,< 4
